The values below come from PubChem BioAssay (NCATS).

Inconclusive results are not listed. Active and inactive are the calls of the source. Unless noted, calls come from the whole dose curve; as a rule, active = well fitted curve in the direction sought with a large enough effect; inconclusive = small, poorly fitted or top-dose-only effect, or another doubt; inactive = no such curve, though single readings can be large; an effect the other way counts as inactive or inconclusive.

For experiment [1], the target named is Lysosomal acid glucosylceramidase (Homo sapiens) (UniProt P04062). Description: Glucocerebrosidase-p2 (AID 348; in the data active = potency below about 10 µM; note: potency is the fitted concentration of half-maximal effect). The following applies: purified GBA, blue fluorogenic substrate, 40 min. The essentials:
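Normal human glucocerebrosidase (0.2 nM) with blue fluorogenic substrate (80 uM final) in citrate/phosphate pH 5.9 with 10mM sodium taurocholate, 0.01% tween-20; 40 min RT, NaOH/glycine stop; fluorescence Ex 365/Em 440; AC50 from a titration from 0.6 nM upwards.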

Experiment [2] can be described thus: AP1 Signaling Pathway (AID 357; active = well fitted curve in either direction with a large enough effect, not every such curve was filed as active;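 note: ME-180 reporter cells stimulated with EGF at its EC50 level; % is set by controls: 0 for no effect and ±100 for the full control effect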). The conditions noted are these: ME-180 AP-1-bla reporter, EGF-induced, beta-lactamase ratio, 5 h; at 7.69 µM (top of the series) unless noted. In a few lines: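 AP-1-bla ME-180 cells, Opti-MEM + 0.5% dialyzed FBS, plated overnight 37 °C. Cpd titration + EC50 EGF, 5 h 37 °C. CCF4 2.5 h RT; ex 405, em 460/530 ratio → %activity, AC50.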

For experiment [3], the target named is Cytochrome P450 1A2 (Homo sapiens) (UniProt P05177). Put plainly: p450-cyp1a2 (AID 410; calls by dose curve; note: potency is the fitted concentration of half-maximal effect). The following applies: recombinant CYP1A2, luciferin-ME demethylation, luminescence; series mostly up to 57 µM. In a few lines: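 Read-out is luminescence from luciferin produced by CYP1A2 demethylation of Luciferin-ME (100uM, at Km). Detection reagent stopped the 60 min NADPH-dependent reaction; signals were normalized to 57 uM furafylline.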

A short description of experiment [4]: NFAT Signaling Pathway (AID 444; active = well fitted curve in either direction with a large enough effect, not every such curve was filed as active;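 note: carbachol stimulus at about its EC50 of 1 µM final; % is set by controls: 0 for no effect and ±100 for the full control effect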). The following applies: Jurkat NFAT-bla M1, carbachol, beta-lactamase ratio, 5 h; at 7.69 µM (top of the series) unless noted. The essentials:
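Read-out: CCF4 FRET ratio (460 nm/530 nm) after 1 h RT dye loading, used for %activity and AC50 from titration series. Cells: Jurkat NFAT-β-lactamase/M1 line, treated with compound plus 1 uM carbachol for 5 h, 37 °C.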

Experiment [5] can be described thus: Stat Signaling Pathway (AID 446; active = well fitted curve in either direction with a large enough effect, not every such curve was filed as active;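 note: ME-180 cervical cancer cells given 40 pM IL-6 alongside compound; SIE-controlled beta-lactamase reporter measured as 460/530 nm FRET emission ratio; % is set by controls: 0 for no effect and ±100 for the full control effect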). The conditions noted are these: ME-180 (cervical carcinoma) SIE beta-lactamase reporter, IL-6 stimulated, 5 h; at 7.69 µM (top of the series) unless noted. In a few lines:
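Normalization used AC90 stimulation (300 pM IL-6) and AC90 inhibition (125 nM pan-JAK inhibitor at 40 pM IL-6). The underlying signal is SIE-driven beta-lactamase in ME-180 cells after 5 h IL-6 exposure with compound.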

Experiment [6] deals with Glucocorticoid receptor (Homo sapiens) (UniProt P04150). Put plainly: GR-GFP Redistribution (AID 450;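 active = compounds whose dose series gives a full or clear partial fitted curve of increased nuclear translocation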; note: potency is the fitted concentration of half-maximal effect). The following applies: U2OS GR-GFP nuclear translocation, laser cytometry, 2 h.
Experiment [7] addresses Mitogen-activated protein kinase 10 (Mus musculus) (UniProt Q61831). Description: JNK3 AlphaScreen Assay (AID 530; active = well fitted curve in either direction with a large enough effect, not every such curve was filed as active;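 note: kinase came from lysate of stimulated human HepG2 cells; signal reports phosphorylation of biotinylated GST-cJun 1-79 at Ser73 with 10 µM ATP; % is set by controls: 0 for no effect and ±100 for the full control effect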). The conditions noted are these: JNK3 lysate, c-Jun phosphorylation; series mostly up to 57.1 µM. In a few lines: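 Kinase buffer: 20 mM Tris-HCl pH 7.6, 10 mM MgCl2, 1 mM DTT, 0.1 mM Na3VO4, 0.01% Tween-20; ATP 10 uM. Substrate biotin-GST-cJun(1-79), enzyme from activated HepG2 lysates. Detection by Ser73 phospho-antibody AlphaScreen.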
Background: Bead proximity is the source of the signal in Alpha formats.

In experiment [8] the target is 3',5'-cyclic-AMP phosphodiesterase 4B (Homo sapiens) (UniProt Q07343). Put plainly: qHTS Assay for Inhibitors of PDE-IV (AID 607; active = well fitted activation curve with a large enough effect in the main read-out, with a control signal flat, not every such curve was filed as active; note: % of control where 0% means no effect). The conditions noted are these: HEK293 ACTOne CNG channel cells, membrane potential fluorescence; series mostly up to 22.9 µM. The essentials: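 HEK293 ACTOne cells with CNG channel (1000/well), endogenous PDE4; membrane potential dye, compounds up to 22.9 uM final. Fluorescence Ex 535/Em 590; RO 20-1724 (100 uM final) as reference.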

Experiment [9] addresses Cytochrome P450 3A4 (Homo sapiens) (UniProt P08684). Put plainly: qHTS Assay for Activators of Cytochrome P450 3A4 (AID 885). Note: nearly all actives have a fitted effect of over 65% in size. The following applies: recombinant CYP3A4, Luciferin-PPXE luminescence, 60 min; series mostly up to 57.1 µM. In a few lines: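 Human CYP3A4 dealkylates Luciferin-PPXE to luciferin, which luciferase detection converts to light. Substrate was at its KM (25uM), buffer 200mM KPO4, reaction 60 min at RT.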
Background: qHTS replaces the single test concentration by a dilution series.

Experiment [10] can be described thus: qHTS Assay for Lipid Storage Modulators (AID 1519; calls by dose curve). The following applies: Drosophila S3 cells, BODIPY lipid droplet/cell ratio, laser cytometry, cells loaded with oleic acid; for activity change, negative = inhibition: at 57.5 µM (top of the series). The essentials:
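Cells seeded at 5,000 per well were treated with compounds over a concentration series and loaded with oleic acid (400 uM, as added). Lipid droplet fluorescence (488 nm excitation, 500-530 nm channel) was read by laser-scanning cytometry and normalized to 20 uM Triacsin C.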

In experiment [11] the target is Dual specificity protein kinase CLK4 (Homo sapiens) (UniProt Q9HAZ1). Put plainly: qHTS Assay for Inhibitors of CDC-like Kinase 4 (Kinase-Glo Assay) (AID 1770). Note: nearly all actives have a fitted effect of over 65% in size. Note: potency is the fitted concentration of half-maximal effect. The conditions noted are these: recombinant Clk4, Kinase-Glo ATP depletion luminescence; series mostly up to 66.7 µM. In a few lines: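 Readout: Kinase-Glo luminescence from ATP left after a 4.5 h room-temperature reaction of 25 nM Clk4 with 100 uM RS peptide and 1 uM ATP (final). Buffer: 25 mM Tris pH 7.5, 10 mM MgCl2.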

Experiment [12] has the same target. Put plainly: qHTS Assay for Inhibitors of CDC-like Kinase 4 (ADP-Glo Assay) (AID 1771). Note: nearly all actives have a fitted effect of over 70% in size. Note: potency is the fitted concentration of half-maximal effect. The conditions noted are these: recombinant CLK4, ADP-Glo luminescence; series mostly up to 80 µM. The essentials: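 In this ADP-Glo format, 1 uM ATP and 100 uM RS peptide served as substrates for 25 nM Clk4 in Mg2+/EGTA/DTT/Triton buffer; reactions ran 1 hr at room temperature before luminescent ADP quantification.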

Experiment [13] shares this target. Put plainly: qHTS Assay for Inhibitors of CDC-like Kinase 4 (ADP-FP Assay) (AID 1795). Note: nearly all actives have a fitted effect of over 60% in size. Note: potency is the fitted concentration of half-maximal effect. The following applies: Transcreener ADP fluorescence polarization; series mostly up to 50 µM. In a few lines:
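FP readout: Orange Transcreener ADP2 tracer (4 nM) plus ADP antibody, read after 30 min at room temperature. Kinase step: 6.25 nM Clk4, 100 uM RS peptide, 1 uM ATP, pH 7.5, 1 h.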

Experiment [14] deals with Ubiquitin carboxyl-terminal hydrolase 1 (Homo sapiens) (UniProt O94782). Put plainly: Inhibitors of USP1/UAF1: Pilot qHTS (AID 504865).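 Note: rhodamine fluorescence freed from ubiquitin-rhodamine substrate followed over time; top concentration of the series differs between compounds; % is set by controls: 0 for no effect and ±100 for the full control effect; nearly all actives have a fitted effect of over 35% in size.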 The following applies: purified USP1/UAF1, Ub-rhodamine cleavage fluorescence; series mostly up to 54.9 µM. In a few lines:
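1nM USP1/UAF1 + cpd, 15 min RT; start w/ Ub-Rho 150nM final; kinetic FL 480/540 nm, 6 reads q60 s. Buffer 50mM HEPES pH 7.8, 0.5mM EDTA, 1mM TCEP, 0.01% Tween-20, 0.1 mg/ml BSA.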

Experiment [15] is described as follows: Primary qHTS for small molecule stabilizers of the endoplasmic reticulum resident proteome: Secreted ER Calcium Modulated Protein (SERCaMP) assay (AID 1508630). Note: % is set by controls: 0 for no effect and ±100 for the full control effect. The following applies: SH-SY5Y GLuc-SERCaMP (Gaussia luciferase released on ER calcium loss) secretion, thapsigargin, luminescence; series mostly up to 38.4 µM. In a few lines:
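The SH-SY5Y reporter protocol was run at 3 concentrations up to 38.3 uM (primary) or 11 concentrations (follow-up): 16 h compound, 100 nM thapsigargin for 4 h, then extracellular luciferase luminescence.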

In experiment [16] the target is Glucocorticoid receptor (Homo sapiens) (UniProt P04150). Put plainly: GR-EFC Redistribution (AID 451; calls by dose curve; note: potency is the fitted concentration of half-maximal effect). The conditions noted are these: CHO-K1 GR-EFC translocation, beta-gal luminescence, 2 h. The essentials:
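Translocation of GR-ED fusion to nuclear EA restores b-gal, read by luminescence after 1 h room-temperature detection. Engineered CHO-K1 biosensor cells, 1,000/well, exposed 2 h at 37 C to titrations up to 46 uM final.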

The mark [17] stands for this setting: measured here: cell count channel max response.
Where [18] appears, read: measured here: lipid channel max response.

Chain of Ubiquitin carboxyl-terminal hydrolase 1 (Homo sapiens) (O94782 whole entry, looked up): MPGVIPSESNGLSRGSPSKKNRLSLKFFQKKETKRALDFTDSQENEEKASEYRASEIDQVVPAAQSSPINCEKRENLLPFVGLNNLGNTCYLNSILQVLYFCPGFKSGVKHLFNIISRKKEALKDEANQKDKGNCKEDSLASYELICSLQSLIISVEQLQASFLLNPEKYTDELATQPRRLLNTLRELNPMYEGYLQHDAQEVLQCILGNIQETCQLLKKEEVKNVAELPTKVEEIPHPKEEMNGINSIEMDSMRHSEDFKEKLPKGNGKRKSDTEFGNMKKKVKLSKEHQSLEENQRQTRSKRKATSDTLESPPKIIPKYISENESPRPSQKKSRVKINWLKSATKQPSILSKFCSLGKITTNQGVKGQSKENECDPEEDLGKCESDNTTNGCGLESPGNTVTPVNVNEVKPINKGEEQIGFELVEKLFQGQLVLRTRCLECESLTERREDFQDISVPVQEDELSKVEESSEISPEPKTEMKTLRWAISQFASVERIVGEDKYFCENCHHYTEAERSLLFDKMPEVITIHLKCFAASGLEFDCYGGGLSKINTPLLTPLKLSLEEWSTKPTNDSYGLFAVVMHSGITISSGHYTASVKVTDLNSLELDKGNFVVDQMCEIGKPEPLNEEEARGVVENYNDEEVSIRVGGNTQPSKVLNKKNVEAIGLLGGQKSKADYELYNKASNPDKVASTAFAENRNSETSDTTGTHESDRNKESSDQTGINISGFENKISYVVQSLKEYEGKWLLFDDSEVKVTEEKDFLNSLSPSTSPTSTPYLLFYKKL
Chain of 3',5'-cyclic-AMP phosphodiesterase 4B (Homo sapiens) (Q07343 whole entry, looked up): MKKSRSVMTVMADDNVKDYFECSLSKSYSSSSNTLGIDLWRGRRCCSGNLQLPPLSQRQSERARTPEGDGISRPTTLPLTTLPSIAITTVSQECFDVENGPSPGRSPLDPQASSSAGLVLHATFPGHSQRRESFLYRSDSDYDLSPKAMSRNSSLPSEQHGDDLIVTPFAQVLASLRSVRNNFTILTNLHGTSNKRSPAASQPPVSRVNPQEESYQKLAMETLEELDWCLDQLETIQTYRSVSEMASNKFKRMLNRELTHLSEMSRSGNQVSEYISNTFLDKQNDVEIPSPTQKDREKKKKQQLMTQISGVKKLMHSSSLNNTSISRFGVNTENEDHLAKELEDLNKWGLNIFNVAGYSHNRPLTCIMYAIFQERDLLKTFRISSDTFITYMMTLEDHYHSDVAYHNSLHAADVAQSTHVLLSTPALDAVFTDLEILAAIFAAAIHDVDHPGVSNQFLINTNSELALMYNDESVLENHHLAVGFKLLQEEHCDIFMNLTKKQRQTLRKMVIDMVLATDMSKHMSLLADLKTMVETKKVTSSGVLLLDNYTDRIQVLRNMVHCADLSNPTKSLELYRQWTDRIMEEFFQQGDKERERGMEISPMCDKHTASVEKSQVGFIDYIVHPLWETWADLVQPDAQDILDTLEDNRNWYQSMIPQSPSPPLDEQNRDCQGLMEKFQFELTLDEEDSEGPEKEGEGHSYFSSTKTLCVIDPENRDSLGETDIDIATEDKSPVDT
Chain of Cytochrome P450 3A4 (Homo sapiens) (P08684 whole entry, looked up): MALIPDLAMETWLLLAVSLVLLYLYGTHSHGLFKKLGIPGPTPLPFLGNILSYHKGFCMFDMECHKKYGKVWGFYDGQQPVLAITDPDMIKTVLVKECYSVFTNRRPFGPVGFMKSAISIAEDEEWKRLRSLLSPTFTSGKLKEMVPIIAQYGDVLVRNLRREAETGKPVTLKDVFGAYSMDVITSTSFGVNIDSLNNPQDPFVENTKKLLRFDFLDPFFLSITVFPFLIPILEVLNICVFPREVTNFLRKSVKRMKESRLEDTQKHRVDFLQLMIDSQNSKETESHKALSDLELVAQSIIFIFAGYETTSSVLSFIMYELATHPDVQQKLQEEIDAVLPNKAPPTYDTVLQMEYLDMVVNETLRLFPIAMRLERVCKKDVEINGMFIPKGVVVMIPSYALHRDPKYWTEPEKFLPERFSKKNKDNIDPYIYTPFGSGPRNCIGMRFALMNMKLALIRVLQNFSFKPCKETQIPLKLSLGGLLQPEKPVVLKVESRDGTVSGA
Chain of Glucocorticoid receptor (Homo sapiens) (P04150 whole entry, looked up, the tested form may be a part): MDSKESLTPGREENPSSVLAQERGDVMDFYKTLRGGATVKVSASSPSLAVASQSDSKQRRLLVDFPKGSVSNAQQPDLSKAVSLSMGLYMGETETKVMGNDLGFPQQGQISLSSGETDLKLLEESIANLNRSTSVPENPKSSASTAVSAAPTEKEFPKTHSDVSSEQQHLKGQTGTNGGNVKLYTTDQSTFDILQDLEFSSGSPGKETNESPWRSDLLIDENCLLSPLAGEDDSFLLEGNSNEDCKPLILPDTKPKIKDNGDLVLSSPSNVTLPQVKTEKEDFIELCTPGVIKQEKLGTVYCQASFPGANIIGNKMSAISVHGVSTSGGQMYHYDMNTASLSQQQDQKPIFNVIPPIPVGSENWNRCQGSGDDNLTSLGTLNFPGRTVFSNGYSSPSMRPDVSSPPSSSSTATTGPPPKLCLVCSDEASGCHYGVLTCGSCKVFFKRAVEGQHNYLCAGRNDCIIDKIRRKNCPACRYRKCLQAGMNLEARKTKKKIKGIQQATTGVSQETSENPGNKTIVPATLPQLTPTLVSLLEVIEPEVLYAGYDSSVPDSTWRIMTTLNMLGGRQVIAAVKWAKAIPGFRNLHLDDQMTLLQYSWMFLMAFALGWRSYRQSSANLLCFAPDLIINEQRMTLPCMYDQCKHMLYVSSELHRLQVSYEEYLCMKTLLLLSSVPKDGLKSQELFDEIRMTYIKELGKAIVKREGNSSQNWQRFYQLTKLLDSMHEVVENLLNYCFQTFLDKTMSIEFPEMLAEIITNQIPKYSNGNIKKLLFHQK
Chain of Lysosomal acid glucosylceramidase (Homo sapiens) (P04062 whole entry, looked up): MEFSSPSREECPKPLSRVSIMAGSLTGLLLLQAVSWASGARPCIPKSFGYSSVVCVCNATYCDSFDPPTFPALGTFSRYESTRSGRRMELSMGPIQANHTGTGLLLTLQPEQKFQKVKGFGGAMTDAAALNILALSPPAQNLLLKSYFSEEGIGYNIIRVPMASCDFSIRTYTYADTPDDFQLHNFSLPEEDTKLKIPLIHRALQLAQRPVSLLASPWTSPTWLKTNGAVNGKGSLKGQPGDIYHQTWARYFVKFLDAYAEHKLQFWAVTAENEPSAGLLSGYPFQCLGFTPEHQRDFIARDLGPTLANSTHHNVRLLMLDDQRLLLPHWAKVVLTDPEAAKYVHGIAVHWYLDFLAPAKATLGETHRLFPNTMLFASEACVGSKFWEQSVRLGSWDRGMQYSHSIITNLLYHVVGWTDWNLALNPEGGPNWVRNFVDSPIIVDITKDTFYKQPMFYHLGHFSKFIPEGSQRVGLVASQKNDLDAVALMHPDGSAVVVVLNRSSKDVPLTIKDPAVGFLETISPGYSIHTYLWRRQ
Chain of Cytochrome P450 1A2 (Homo sapiens) (P05177 whole entry, looked up): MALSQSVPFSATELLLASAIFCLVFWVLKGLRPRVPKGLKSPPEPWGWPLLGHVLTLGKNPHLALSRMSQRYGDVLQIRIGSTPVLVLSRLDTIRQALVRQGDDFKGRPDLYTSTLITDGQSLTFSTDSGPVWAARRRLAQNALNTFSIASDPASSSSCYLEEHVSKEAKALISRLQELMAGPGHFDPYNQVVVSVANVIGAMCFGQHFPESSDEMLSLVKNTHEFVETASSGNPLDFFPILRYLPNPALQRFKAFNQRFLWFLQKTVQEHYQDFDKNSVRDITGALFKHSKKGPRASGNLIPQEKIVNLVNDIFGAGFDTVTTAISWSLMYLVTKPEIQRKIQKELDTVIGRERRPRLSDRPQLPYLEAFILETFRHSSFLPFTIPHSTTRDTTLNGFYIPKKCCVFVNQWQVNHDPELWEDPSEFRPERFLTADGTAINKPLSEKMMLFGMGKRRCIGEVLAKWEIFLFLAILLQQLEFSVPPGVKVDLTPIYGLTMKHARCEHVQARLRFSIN
Chain of Dual specificity protein kinase CLK4 (Homo sapiens) (Q9HAZ1 whole entry, looked up): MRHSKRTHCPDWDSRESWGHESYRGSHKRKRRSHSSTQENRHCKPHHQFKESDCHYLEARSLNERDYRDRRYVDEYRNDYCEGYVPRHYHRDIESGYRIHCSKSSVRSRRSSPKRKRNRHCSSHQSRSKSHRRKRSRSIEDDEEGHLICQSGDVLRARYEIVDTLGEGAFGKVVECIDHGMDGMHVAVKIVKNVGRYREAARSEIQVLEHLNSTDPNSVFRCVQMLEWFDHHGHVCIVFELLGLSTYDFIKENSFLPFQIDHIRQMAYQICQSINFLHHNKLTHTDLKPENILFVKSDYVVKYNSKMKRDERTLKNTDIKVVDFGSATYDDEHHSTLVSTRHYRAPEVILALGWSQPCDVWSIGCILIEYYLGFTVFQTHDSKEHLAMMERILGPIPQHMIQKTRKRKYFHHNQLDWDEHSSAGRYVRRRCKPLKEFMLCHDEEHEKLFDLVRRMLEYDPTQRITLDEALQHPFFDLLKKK

As to `N#CCCn1c(=O)c(-c2cccc(C#N)c2)nc2cnc(N3CCOCC3)nc21`, the Potency in experiment [1] is > 11.4 µM (inactive); in [3], 15.8 µM (active); in experiment [6] it was > 9.22 µM (inactive). The values for the activity change, negative = inhibition in experiment [2], in [4] and in experiment [10] were 2.97% (inactive), 6.22% (inactive) and -2% (inactive), respectively. Moreover, the activity, negative = inhibition in experiment [5] is 11.4% (inactive). The result in experiment [7] was inactive. Moreover, the Potency entry in experiment [8], in [9], in experiment [11], in [12], in experiment [13] and in experiment [14] was “inactive” throughout. Also, in [15], the Potency entry is “inactive”. For the same compound, the figures for the max response in experiment [10] (setting [17]) and in experiment [10] (setting [18]) were 13.8% and 7.79%, respectively.

Turning to `O=c1cnc2cnc(Nc3ccccc3)nc2n1C1CC1`, the Potency in experiment [1] is > 11.4 µM (inactive); in [3], 0.631 µM (active); in [6] it was > 9.22 µM (inactive); in experiment [16], > 46 µM (inactive); in [11], 2 µM (active); in experiment [12], 2.51 µM (active). The Potency in experiment [13] is 1.58 µM (active). In addition, the activity change, negative = inhibition in experiment [2] is -23.3% (inactive); in experiment [4], -2.7% (inactive); in experiment [10], -0.874% (inactive). Further, the activity, negative = inhibition in experiment [5] is -21.3% (inactive). Besides, the Potency entry in [9], in [14] and in experiment [15] was “inactive” in each case. Moreover, the max response in experiment [10] (setting [17]) turned out to be 4.87%; in experiment [10] (setting [18]), 2.12%.

For the compound `COCCNc1ncnc2ccc(-c3ccc(C(=O)N(C)C)cc3)cc12`, the Potency in experiment [1] is > 11.4 µM (inactive); in [6], > 46 µM (inactive); in experiment [16], > 46 µM (inactive). For the same compound, the activity change, negative = inhibition in [2] is -7.19% (inactive); in experiment [4] it was 11.8% (inactive); in experiment [10] it was -0.0247% (inactive). Also, the Potency entry in experiment [3], in experiment [8], in experiment [9], in experiment [11], in [12] and in experiment [13] was “inactive” in each case. The Potency entry in experiment [14] and in experiment [15] was “inactive” in each case. The activity, negative = inhibition in [5] is 0.699% (inactive). Besides, the compound was classed as inactive in experiment [7]. For the same compound, the figures for the max response in experiment [10] (setting [17]) and in experiment [10] (setting [18]) were 4.77% and 3.74%, respectively.

Consider `COCCn1c(=O)c(C)nc2cnc(N3CCN(C)CC3)nc21`, for which the Potency was > 11.4 µM (inactive) in experiment [1], 15.8 µM (active) in experiment [3], > 9.22 µM (inactive) in experiment [6] and > 46 µM (inactive) in [16]. The activity change, negative = inhibition in [2] was -5.64% (inactive); in experiment [4], 4.52% (inactive); in experiment [10] it was 2.08% (inactive). The activity, negative = inhibition in experiment [5] is -3.76% (inactive). Also, the compound was classed as inactive in experiment [7]. Besides, the Potency entry in experiment [8], in experiment [11], in [12], in experiment [13], in [14] and in experiment [15] was “inactive” in each case. Besides, the figures for the max response in experiment [10] (setting [17]) and in [10] (setting [18]) were 3.08% and 2.85%, respectively.

As for `O=c1cnc2cncnc2n1Cc1ccccc1`, the Potency in experiment [1] is > 11.4 µM (inactive); in experiment [3] it was 25.1 µM (active); in experiment [6], > 9.22 µM (inactive); in experiment [16], > 46 µM (inactive). In addition, the activity change, negative = inhibition in experiment [2] is -12.8% (inactive); in experiment [4] it was -13.5% (inactive); in experiment [10], 0.677% (inactive). For the same compound, the activity, negative = inhibition in experiment [5] was -12.1% (inactive). The result in experiment [7] was inactive. In addition, the Potency result in experiment [9], in experiment [11], in [12], in [13], in [14] and in experiment [15] was “inactive” each time. In addition, the figures for the max response in [10] (setting [17]) and in experiment [10] (setting [18]) were 15% and 14%, respectively.

For `Cn1c(=O)c(-c2cc(F)cc(F)c2)nc2cnc(N3CCOCC3)nc21`, the Potency is > 11.4 µM (inactive) in [1], 5.01 µM (active) in experiment [3], > 9.22 µM (inactive) in experiment [6] and > 46 µM (inactive) in [16]. Further, the activity change, negative = inhibition is -11% (inactive) in experiment [2], 14.4% (inactive) in [4] and 4.75% (inactive) in experiment [10]. In addition, in experiment [5], the activity, negative = inhibition is -1.78% (inactive). For the same compound, in [7], the outcome was inactive. In addition, the Potency entry in experiment [8], in [11], in experiment [12], in [13], in [14] and in experiment [15] was “inactive” each time. Moreover, the max response in [10] (setting [17]) is 16.8%; in experiment [10] (setting [18]) it was 22.4%.
